# Rows were chosen to be rich in hits. Some 21% of all compounds tested hit in one or more screens of this group.
# HCV inhibitor: qHTS Assay for Inhibitors of Hepatitis C Virus (HCV); Huh7.5.1 HCVcc-Cre infection, luciferase reporter, 44 h; Potency, µM (series often up to 41.8 µM), without a hit: top-dose activity change, negative = inhibition, usual class: inhibitors; actives 3.4% (n = 340,000); AID 651820, 2012; note: potency is the fitted concentration of half-maximal effect; % is set by controls: 0 for no effect and ±100 for the full control effect
#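 Luciferase read-out (15 sec integration) after a 15 min room-temperature substrate step quantifies HCVcc-Cre infection. Cells, 1,000 per well, had compound added 4 h post-plating, then virus at ~0.5 moi, and were cultured 44 h.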
# Pf growth 48h: Primary qHTS for delayed death inhibitors of the malarial parasite plastid, 48 hour incubation; actives 5.9% (n = 310,000); Potency, µM (series often up to 28.7 µM), for the others: top-dose activity change, negative = inhibition, hits mostly inhibitors; P. falciparum luciferase growth in erythrocytes, 48 h; note: potency is the fitted concentration of half-maximal effect; % is set by controls: 0 for no effect and ±100 for the full control effect
#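 Luciferase-expressing parasites in RBCs, 2% Hct / 0.1% parasitemia final; RPMI 1640 + 0.5% Albumax; 37 C, 5% CO2, one generation; luminescence read-out, lower signal = inhibition.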
# Shiga inhibitor: A qHTS for Small Molecule Inhibitors of Shiga Toxin; actives 9.2% (n = 290,000); AID 2315, 2010; inhibition, % at 38.7 µM; Vero cells, Shiga toxin protein synthesis inhibition reporter; in the data active = inhibition mostly above about 28%, no sharp cut-off; inactive = mostly below about 43%; note: 0% is about no effect
# CHX counter: Cycloheximide Counterscreen for Small Molecule Inhibitors of Shiga Toxin; actives 12% (n = 300,000); AID 2314, 2010; cell reporter, cycloheximide protein synthesis inhibition counterscreen; max response, %; in the data active = max response mostly above about 13%, no sharp cut-off; inactive = mostly below about 14%; note: read at 38.3 µM for the half of the compounds with a filed dose; 0% is about no effect
# Pf growth 96h: Primary qHTS for delayed death inhibitors of the malarial parasite plastid, 96 hour incubation | P. falciparum luciferase reporter growth, 96 h | AID 504834, 2011 | actives 6.9% (n = 320,000) | Potency, µM (highest dose often 28.7 µM), for inactives: at the top dose activity change, negative = inhibition, hits mostly inhibitors; note: potency is the fitted concentration of half-maximal effect; % is set by controls: 0 for no effect and ±100 for the full control effect
#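 96 h incubation, 37 C, 5% CO2, of luciferase-reporter P. falciparum-infected RBCs (2% hematocrit, 0.05% parasitemia final) with test compounds; endpoint luminescence.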
# AMA1-RON2 inh: qHTS for Inhibitors of AMA1-RON; Towards Development of Antimalarial Drug Lead: Primary Screen. Plasmodium falciparum AMA1 (3D7) - RON2 peptide interaction. Potency, µM (series often up to 58.2 µM), without a hit: top-dose activity change, negative = inhibition, actives largely listed as inhibitors. actives 0.2% (n = 360,000). AID 720542, 2013. AlphaScreen AMA1-biotinylated RON2 peptide binding;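 note: potency is the fitted concentration of half-maximal effect; 0% = vehicle wells and -100% = peptide control; nearly all actives have a fitted effect of over 45% in size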
#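 AMA1 (3D7) with his tag at 25 nM final met compounds first, then biotinylated RON2 peptide at 25 nM; detection used donor plus acceptor beads, 10 µg/mL apiece, read by AlphaScreen after 30 min at room temperature.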
# * hit, by the source's call; ? = inconclusive; . = no result given; [ ] = dose if it differs, or a comment. Unless noted, calls come from the whole dose curve; as a rule, active = well fitted curve in the direction sought with a large enough effect; inconclusive = small, poorly fitted or top-dose-only effect, or another doubt; inactive = no such curve, though single readings can be large; an effect the other way counts as inactive or inconclusive.
SMILES,HCV inhibitor,Pf growth 48h,Shiga inhibitor,CHX counter,Pf growth 96h,AMA1-RON2 inh
Cc1ccc(NC(=O)COc2ccc(Br)cc2CO)cc1,?,.,69.5,26.5*,?,33.9%
Cc1nc(-c2ccc(NC(=O)c3ccco3)cc2)cs1,-21.7%,-17.2%,27.5,11.1*,?,3.1%
COc1ccc(Cn2nnnc2C(c2cccs2)N2CCN(c3ccc([N+](=O)[O-])cc3)CC2)cc1 (centres undefined),-17.4%,10.4µM*,-1.0,-2.0,?,-1.5%
CCNC(=O)C1CCCN(C(=O)c2ccc(OC(F)F)cc2)CC1 (centres undefined),.,.,.,.,.,8.4%
c1csc(C2=NNC(=NC3CCCCC3)SC2)c1,-5.2%,27.0%,74.6*,37.3*,0.0%,28.7%
CC1=NN(c2nc(N)nc(/C(C#N)=C/c3ccc([N+](=O)[O-])o3)n2)C(C)(C)C1,8.91µM*,.,.,.,.,8.7%
O=C(CCCn1nnnc1CN1CCOCC1)N1CCN(c2ccccc2F)CC1,10.3%,11.9%,-29.3,-0.9,20.7%,-15.7%
O=C(O)/C=C/C(=O)Nc1ccccc1C(=O)OCC(=O)c1ccc2c(c1)OCCO2,18.2%,-1.0%,74.6*,24.9*,?,6.2%
CCCOc1ccc(C(=O)Nc2cc(S(=O)(=O)N3CCOCC3)ccc2N2CCN(CC)CC2)cc1OC,10.5%,.,.,.,.,-6.7%[11.6 µM]
CC(C)c1ccc(C(=O)N2CCCCC2c2cc(C(=O)NCc3cccnc3)no2)cc1 (centres undefined),.,.,.,.,.,-0.2%
N#CCCn1cc(/C=N/NC(N)=S)c(-c2ccc(-c3ccccc3)cc2)n1,11.2µM*,?,7.0,-1.9,?,87.3%
COc1cc(C(=O)Nc2cccc(-n3cnnn3)c2)cc(Cl)c1OC,?,9.28µM*,-2.7,-1.3,?,0.1%
Fc1ccc(Nc2nc(N3CCOCC3)nc(N3CCOCC3)n2)cc1,-28.6%,-14.1%,-2.3,-10.6,13.1µM*,2.7%
Cc1ccc(C2C=C(c3ccc4c(c3)OCO4)Nc3ncnn32)cc1 (centres undefined),-18.7%,?,16.6,-1.0,11.7µM*,74.1%
O=C(Nc1ccccc1C(=O)Nc1nccs1)c1ccccc1,.,.,.,.,.,99.0%
Cc1ccc(CNC(=O)CSc2ccsc2[N+](=O)[O-])cc1,-3.0%,-43.1%,72.1*,53.7*,?,25.6%
CC1(CNC(=O)C(=O)NCC2(C)CO2)CO1 (centres undefined),-12.1%,.,.,.,.,10.4%
COCCCNC(=O)CCc1c(C)nc2c(c(C)nn2-c2ccccc2)c1C,?,?,-1.9,0.5,?,4.4%
Cc1ccc2nc(NC(=O)c3ccc(OCC4CCCO4)cc3)sc2c1 (centres undefined),8.91µM*,-51.7%,92.5*,46.1*,?,20.6%
COc1ccc(S(=O)(=O)N2CCCOC2CNC(=O)C(=O)NC2CCCC2)cc1 (centres undefined),-3.5%,-1.9%,1.5,16.3,-25.9%,-0.5%
Cc1cccc(NC(=O)CCN2CCC(C(N)=O)CC2)c1,-1.6%,21.9%,-23.9,-3.5,6.57µM*,6.0%
COc1ccc(C(OCC(O)CN2CCC(O)CC2)c2ccc(OC)cc2)cc1 (centres undefined),-13.2%,-6.2%,16.5,-7.6,14.3%,5.9%
Cc1scc(C(=O)N/N=C/c2ccc(OC(C)C)cc2)c1C,-16.3%,-29.1%,114.8*,44.2*,.,0.5%
COc1cccc(C2=CC(c3ccc(C)cc3)n3ncnc3N2)c1 (centres undefined),.,?,17.5,-0.8,46.2%,.
Cc1ccccc1C(=O)Oc1cccc(Nc2ncnc3ccccc23)c1,?,.,.,.,.,2.4%
COCCn1c(=NC(=O)C(C)(C)C)sc2cc([N+](=O)[O-])ccc21,-0.4%,39.1%,9.3,19.2*,91.4%,-5.0%
COc1cc(CN2CCN(Cc3ccc(C(F)(F)F)cc3)CC2)cc(OC)c1OC,?,?,.,-0.9,?,?
O=C(O)c1ccc(C2SCC(=O)N2Cc2ccccc2)cc1 (centres undefined),3.0%,-3.9%,-6.4,-2.5,1.65µM*,-0.4%
